Measurements reported in PubChem BioAssay (NCI).
The panel holds about 79,000 compounds, 15% with a hit somewhere; the sample as a whole holds those more often. Active and inactive are the calls of the source. Cut-off read from the data, not from the text of the source: active = growth inhibition above about 70%; inactive = the rest.

How the values were obtained:
[1] = NCI Yeast Anticancer Drug Screen. Data for the rad52 strain (AID 147);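 note: 0% = growth of vehicle-treated control cultures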; conditions: S. cerevisiae rad52 mutant growth inhibition, hits give high values
Outline: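 Genetically altered yeast (DNA damage repair defect) treated with compound; inhibition calculated relative to vehicle.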

[2] = NCI Yeast Anticancer Drug Screen. Data for the wt1 strain (AID 149);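 note: 0% = growth of vehicle-treated wt1 cultures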; conditions: S. cerevisiae wt1 strain (SPY 50644) growth inhibition, hits give high values
Outline: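 wt1 strain grown with compound or vehicle; inhibition taken from the growth difference.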

[3] = NCI Yeast Anticancer Drug Screen. Data for the rad50EPP+ strain (AID 151);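 note: 0% = growth of vehicle-treated control cultures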; conditions: S. cerevisiae rad50 mutant strain, hits give high values
Outline: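 Strain rad50EPP+; compound exposure; % growth inhibition vs vehicle.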

[4] = NCI Yeast Anticancer Drug Screen. Data for the mgt1 strain (AID 153); conditions: S. cerevisiae mgt1 mutant growth inhibition, hits give high values
Outline: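 Read-out: yeast growth inhibition vs vehicle control. Strain mgt1, drawn from a panel altered in DNA damage repair or cell cycle control.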

[5] = NCI Yeast Anticancer Drug Screen. Data for the rad50 strain (AID 155);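 note: 0% = growth of vehicle-only cultures of the same strain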; conditions: S. cerevisiae rad50 strain growth inhibition, hits give high values
Outline: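 DNA repair mutant yeast, compound exposure, growth read-out; inhibition is taken relative to vehicle.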

[6] = NCI Yeast Anticancer Drug Screen. Data for the mec2-1 strain (AID 157); conditions: S. cerevisiae mec2-1 strain, hits give high values
Outline: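 Cells of the genetically defined mec2-1 yeast strain are incubated with test compound. Inhibition of growth is calculated against vehicle-treated controls.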

[7] = NCI Yeast Anticancer Drug Screen. Data for the rad14 strain (AID 159);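 note: 0% = growth of vehicle-treated control cultures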; conditions: S. cerevisiae rad14 strain growth inhibition, hits give high values
Outline: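 DNA repair-defective yeast, compound-exposed; % growth inhibition derived by comparison with vehicle-treated controls.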

[8] = NCI Yeast Anticancer Drug Screen. Data for the sgs1 mgt1 strain (AID 161);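 note: 0% = growth of cultures given vehicle only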; conditions: S. cerevisiae sgs1 mgt1 strain, hits give high values
Outline: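 Mutant yeast exposed to compound; growth scored against vehicle-only wells.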

[9] = NCI Yeast Anticancer Drug Screen. Data for the CLN2oe strain (AID 163);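 note: 0% = growth of vehicle-only control cultures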; conditions: S. cerevisiae CLN2oe strain, hits give high values
Outline: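 Strain altered in cell-cycle control, incubated with compound; growth compared to solvent-treated controls.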

[10] = NCI Yeast Anticancer Drug Screen. Data for the cln2 rad14 strain (AID 165);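 note: 0% = growth equal to vehicle treated cultures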; conditions: S. cerevisiae cln2 rad14 strain, hits give high values
Outline: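 The screen exposed genetically defined yeast (cln2 rad14) to test compounds and scored growth inhibition relative to vehicle-treated controls.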

[11] = NCI Yeast Anticancer Drug Screen. Data for the bub3 strain (AID 167); conditions: S. cerevisiae bub3 mutant strain, hits give high values
Outline: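 In this screen, a yeast mutant lacking normal mitotic checkpoint function is challenged with compound. Relative growth versus vehicle gives the inhibition value.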

[12] = NCI Yeast Anticancer Drug Screen. Data for the wt2 strain (AID 169);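 note: 0% = growth of vehicle-treated yeast cultures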; conditions: S. cerevisiae wt2 strain growth inhibition, hits give high values
Outline: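 Steps: yeast strain treated with compound; growth recorded; inhibition calculated relative to cultures given vehicle alone.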

[13] = NCI Yeast Anticancer Drug Screen. Data for the mlh1 strain (AID 171);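 note: 0% = growth of vehicle-treated control cultures of the same strain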; conditions: S. cerevisiae mlh1 strain growth inhibition, hits give high values
Outline: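 Yeast screen: mutant strain plus compound, growth scored against vehicle control wells.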

[14] = NCI Yeast Anticancer Drug Screen. Data for the sgs1 strain (AID 173);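 note: 0% = growth of vehicle-only control cultures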; conditions: S. cerevisiae sgs1 mutant, hits give high values
Outline: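 Inhibition of yeast growth served as the measure. The mutant strain was treated with each compound, and growth was normalised to cultures receiving vehicle alone.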

[15] = NCI Yeast Anticancer Drug Screen. Data for the mlh1 rad18 strain (AID 175); conditions: S. cerevisiae mlh1 rad18 strain growth inhibition, hits give high values
Outline: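 Compound-treated yeast growth, normalised to vehicle controls. Strain bears defined DNA repair mutations.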

[16] = NCI Yeast Anticancer Drug Screen. Data for the rad18 strain (AID 177); conditions: S. cerevisiae rad18 mutant growth inhibition, hits give high values
Outline: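 Inhibition values reflect reduced yeast growth compared with vehicle-treated controls, using a strain engineered with a DNA damage repair defect.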

[17] = at 5.0 µM (retest, dose inferred, filed as 0.5)
[18] = at 50.0 µM (retest, dose inferred, filed as 5.0)

Measured: growth inhibition

O=[N+]([O-])c1cn[n+]([O-])c2ccccc12
active: [1]; at 11.0 µM 90% | [1]; at 33.0 µM 97% | [1]; at 100.0 µM 99% | [2]; at 33.0 µM 93% | [2]; at 100.0 µM 99% | [3]; at 3.7 µM 90% | [3]; at 11.0 µM 96% | [3]; at 33.0 µM 99% | [3]; at 100.0 µM 100% | [4]; at 33.0 µM 99% | [4]; at 100.0 µM 99% | [5]; at 11.0 µM 85% | [5]; at 33.0 µM 97% | [5]; [18] 97% | [5]; at 50.0 µM 89.3% | [5]; at 100.0 µM 99% | [6]; at 33.0 µM 97% | [6]; [18] 99% | [6]; at 50.0 µM 91.8% | [6]; at 100.0 µM 99% | [7]; at 11.0 µM 91% | [7]; at 33.0 µM 99% | [7]; at 100.0 µM 99% | [8]; [18] 99% | [8]; at 50.0 µM 90.3% | [9]; at 33.0 µM 84% | [9]; at 100.0 µM 99% | [10]; [18] 98% | [10]; at 50.0 µM 92% | [11]; at 33.0 µM 99% | [11]; [18] 99% | [11]; at 50.0 µM 89.5% | [11]; at 100.0 µM 99% | [12]; at 11.0 µM 75% | [12]; at 33.0 µM 100% | [12]; at 100.0 µM 99% | [13]; at 33.0 µM 95% | [13]; at 100.0 µM 99% | [14]; at 3.7 µM 71% | [14]; at 11.0 µM 84% | [14]; at 33.0 µM 98% | [14]; at 100.0 µM 98% | [15]; [18] 97% | [15]; at 50.0 µM 92% | [16]; at 1.2 µM 92% | [16]; at 3.7 µM 93% | [16]; at 11.0 µM 95% | [16]; at 33.0 µM 98% | [16]; at 100.0 µM 99%
inactive: [1]; at 1.2 µM 33% | [1]; at 3.7 µM 59% | [2]; at 1.2 µM 0% | [2]; at 3.7 µM 16% | [2]; at 11.0 µM 34% | [3]; at 1.2 µM 61% | [4]; at 1.2 µM 10% | [4]; at 3.7 µM -5% | [4]; at 11.0 µM 33% | [5]; at 1.2 µM 14% | [5]; at 3.7 µM 58% | [5]; [17] 25% | [6]; at 1.2 µM 17% | [6]; at 3.7 µM 10% | [6]; [17] -31% | [6]; at 11.0 µM 52% | [7]; at 1.2 µM 21% | [7]; at 3.7 µM 43% | [8]; [17] 38% | [9]; at 1.2 µM 0% | [9]; at 3.7 µM 11% | [9]; at 11.0 µM 14% | [10]; [17] 7% | [11]; at 1.2 µM -1% | [11]; at 3.7 µM -12% | [11]; [17] -28% | [11]; at 11.0 µM 0% | [12]; at 1.2 µM -18% | [12]; at 3.7 µM 5% | [13]; at 1.2 µM 10% | [13]; at 3.7 µM 6% | [13]; at 11.0 µM 39% | [14]; at 1.2 µM 40% | [15]; [17] 38%

O=C(O)c1ccccc1C(=O)OC1CCc2ccccc2C1 (stereo unspecified)
inactive: [1]; at 1.2 µM -3% | [1]; at 3.7 µM -2% | [1]; at 11.0 µM 0% | [1]; at 33.0 µM 18% | [1]; at 100.0 µM 46% | [2]; at 1.2 µM -5% | [2]; at 3.7 µM -7% | [2]; at 11.0 µM -80% | [2]; at 33.0 µM -1% | [2]; at 100.0 µM 27% | [3]; at 1.2 µM 0% | [3]; at 3.7 µM -4% | [3]; at 11.0 µM -1% | [3]; at 33.0 µM -8% | [3]; at 100.0 µM -12% | [4]; at 1.2 µM -4% | [4]; at 3.7 µM -6% | [4]; at 11.0 µM -10% | [4]; at 33.0 µM -1% | [4]; at 100.0 µM 5% | [5]; at 1.2 µM -1% | [5]; at 3.7 µM 0% | [5]; [17] -12% | [5]; at 11.0 µM 1% | [5]; at 33.0 µM 14% | [5]; [18] 17% | [5]; at 50.0 µM 26.4% | [5]; at 100.0 µM 39% | [6]; at 1.2 µM -6% | [6]; at 3.7 µM -9% | [6]; [17] -20% | [6]; at 11.0 µM -11% | [6]; at 33.0 µM 13% | [6]; [18] 26% | [6]; at 50.0 µM 50.1% | [6]; at 100.0 µM 36% | [7]; at 1.2 µM -5% | [7]; at 3.7 µM -7% | [7]; at 11.0 µM -7% | [7]; at 33.0 µM 11% | [7]; at 100.0 µM 52% | [8]; [17] 1% | [8]; [18] 45% | [8]; at 50.0 µM 50.4% | [9]; at 1.2 µM -10% | [9]; at 3.7 µM -14% | [9]; at 11.0 µM -11% | [9]; at 33.0 µM 39% | [9]; at 100.0 µM 62% | [10]; [17] -74% | [10]; [18] -12% | [10]; at 50.0 µM 58% | [11]; at 1.2 µM -9% | [11]; at 3.7 µM -10% | [11]; [17] -1% | [11]; at 11.0 µM -9% | [11]; at 33.0 µM 17% | [11]; [18] 33% | [11]; at 50.0 µM 55.8% | [11]; at 100.0 µM 53% | [12]; at 1.2 µM -4% | [12]; at 3.7 µM -6% | [12]; at 11.0 µM -9% | [12]; at 33.0 µM -2% | [12]; at 100.0 µM 25% | [13]; at 1.2 µM -5% | [13]; at 3.7 µM -9% | [13]; at 11.0 µM -6% | [13]; at 33.0 µM 14% | [13]; at 100.0 µM 42% | [14]; at 1.2 µM -4% | [14]; at 3.7 µM -4% | [14]; at 11.0 µM -3% | [14]; at 33.0 µM 14% | [14]; at 100.0 µM 45% | [15]; [17] -4% | [15]; [18] 33% | [15]; at 50.0 µM 22.7% | [16]; at 1.2 µM -2% | [16]; at 3.7 µM -1% | [16]; at 11.0 µM -1% | [16]; at 33.0 µM 6% | [16]; at 100.0 µM 31%
